Key:
PEG-3 [1] = target: PEG-3 (UniProt Q6IN02); assay: Peg3 promoter luciferase inhibitors, potency, dose response, cell-based, HeLa, CREF/GAPDH counter-screen panel (AID 624167); settings: CREF/GAPDH counter-screens; HeLa PEG-Prom luciferase reporter, overnight, run 1, dose range 1, at 100 µM (top of the series) unless noted
PEG-3 [2] = target: PEG-3 (UniProt Q6IN02); assay: as above; settings: CREF/GAPDH counter-screens; HeLa PEG-Prom luciferase reporter, overnight, run 2, dose range 1, at 100 µM (top of the series) unless noted

Chain of PEG-3 (Q6IN02 whole entry, looked up): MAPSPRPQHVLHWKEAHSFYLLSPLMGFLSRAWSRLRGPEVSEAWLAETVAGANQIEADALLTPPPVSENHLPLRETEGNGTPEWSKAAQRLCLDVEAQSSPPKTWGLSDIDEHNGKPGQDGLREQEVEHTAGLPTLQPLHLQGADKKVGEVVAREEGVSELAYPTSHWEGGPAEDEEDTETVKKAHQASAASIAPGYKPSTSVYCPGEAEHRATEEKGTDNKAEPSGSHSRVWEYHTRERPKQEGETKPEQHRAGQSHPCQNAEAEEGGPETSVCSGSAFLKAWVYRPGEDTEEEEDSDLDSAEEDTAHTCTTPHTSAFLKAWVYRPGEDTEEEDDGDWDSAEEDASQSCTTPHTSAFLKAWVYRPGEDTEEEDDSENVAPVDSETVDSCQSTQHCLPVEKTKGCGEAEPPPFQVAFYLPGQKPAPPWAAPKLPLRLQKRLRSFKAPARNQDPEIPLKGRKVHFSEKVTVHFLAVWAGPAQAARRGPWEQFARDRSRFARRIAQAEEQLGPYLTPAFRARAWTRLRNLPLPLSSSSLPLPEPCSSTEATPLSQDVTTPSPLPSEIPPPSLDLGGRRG

| SMILES | inhibition (PEG-3 [1]) | inhibition (PEG-3 [2]) |
| --- | --- | --- |
| CCCCCc1ccc(OCCCC[n+]2cccc(C)c2)c(CCCCC)c1 | 98.6% | 101% |
| COc1ccc(CC(N)c2csc(NC(=O)Nc3ccccc3C(C)(C)C)n2)cc1 (centres undefined) | 102% | 98.5% |
| Cc1cccc(N2CCN(C(=O)C3CCN(c4ncnc5c4nc4n5CCCCC4)CC3)CC2)c1C | 101% | 90.7% |
| O=c1cc2oc3cc(O)c(O)cc3c(-c3ccccc3[N+](=O)[O-])c-2cc1O | 93.5% | 99.6% |
| COC(=O)C1=C(C)N(Cc2ccccc2)C(=NCc2cccc(Cl)c2)N[C@H]1c1ccccc1 | 102% | 101% |
| CCc1nc(Sc2nnnn2-c2ccccc2)c2c3c(sc2n1)CCCC3 | 68.7% | 91.8% |
| Cc1cc(C)cc(NC(=O)Cn2c(=O)oc3cc(S(=O)(=O)N4CCC(C)CC4)ccc32)c1 | 19.2% | 47.7% |
| Cc1ccccc1NC(=O)C(=Cc1ccc(C(=O)O)cc1)C(=O)Nc1ccccc1C | 90.3% | 101% |
| COc1cccc(N2CCN(CC(=O)Nc3ccccc3C(=O)NCc3ccccc3)CC2)c1 | 56.8% | 70.2% |
| COc1cccc(Nc2nc(C(N)C3CCCCC3)cs2)n1 (centres undefined) | 98.9% | 102% |
| CCN1C/C(=C/c2ccc(N3CCOCC3)cc2)C(=O)/C(=C/c2ccc(N3CCOCC3)cc2)C1 | 94.6% | 96.4% |
| CCCn1c(=N)n(CC(=O)c2ccc(Cl)cc2)c2ccccc21 | 101% | 100% |
| Oc1ccc(C[C@H]2CNCCN2CCc2cc(C(F)(F)F)cc(C(F)(F)F)c2)cc1 | 97.5% | 102% |
| CC(=O)Nc1cccc(-c2ccnc3c2CC(C)(C(=O)Nc2cccc(C(F)(F)F)c2)O3)c1 (centres undefined) | 92.6% | 88.4% |
| Cc1nc(N2CCN(c3ccccn3)CC2)c2c(C)c(C(=O)Nc3ccccc3F)sc2n1 | 53.1% | 34.9% |
| CC1(C)CC(NC(=O)c2cccc(S(=O)(=O)N(Cc3ccccc3)c3ccccc3)c2)CC(C)(C)N1 | 101% | 102% |

| SMILES | inhibition (PEG-3 [1]) | inhibition (PEG-3 [2]) |
| --- | --- | --- |
| COc1ccccc1N1CCN(C(=O)c2sc3ncnc(N4CCN(c5ccccn5)CC4)c3c2C)CC1 | 88.3% | 93.5% |
| O=C1C(Cl)=C(Nc2ccc(O)cc2)C(=O)c2ccccc21 | 102% | 101% |
| COc1cc(OC)c(OC)cc1CCC(C)NCCC(c1ccccc1)c1ccccc1 (centres undefined) | 100% | 96.7% |
| CC(=O)Nc1cccc(NC(=O)c2cc(-c3cccnc3)nc3ccc(Cl)cc23)c1 | 87.9% | 97.3% |
| COc1ccc(CCNC(=O)C(=O)NCC2CCCN2S(=O)(=O)c2ccccc2)cc1OC (centres undefined) | 97.2% | 81.7% |
| O=C(Nc1ccccc1)c1nc[nH]c1C(=O)NCCCNC(=O)c1[nH]cnc1C(=O)Nc1ccccc1 | -24.6% | 96.8% |
| CCc1ccc(NC(=O)CSc2nc3ccccc3c(=O)n2CCCN2CCC(C)CC2)cc1 | 99.2% | 101% |
| CC(C)CN(C(=O)COC(=O)/C=C/c1ccc(Cl)c(Cl)c1)c1c(N)n(Cc2ccccc2)c(=O)[nH]c1=O | -7.53% | -24.4% |
| O=C1N[C@@H](c2ccccc2)COC(=O)[C@@H](Cc2ccc(F)cc2)CC/C=C/C[C@H]1CC(=O)N(CCO)Cc1ccccc1 | 95.6% | 97.4% |
| NC1=NC[C@H](Cc2ccccc2)N1CCc1cc(C(F)(F)F)cc(C(F)(F)F)c1 | 101% | 101% |
| CN(C)CCNc1ccc2ncn3c4ccc(O)cc4c(=O)c1c23 | 101% | 99.7% |
| COc1cccc(Nc2nc(C(N)Cc3ccccc3)cs2)n1 (centres undefined) | 97.8% | 99.1% |
| CC1(Cc2ccc(Cl)c(Cl)c2)C(=O)Nc2ccc(S(=O)(=O)NC3CCCCC3)cc21 (centres undefined) | 92.8% | 95.4% |
| Cc1ccc(C)c(CN2CCC(CNC(=O)Nc3ccc(F)c(Cl)c3)CC2)c1 | 102% | 101% |
| Cc1ccc(-c2nnc(N3CCN(c4ccccn4)CC3)c3ccccc23)cc1 | 98% | 101% |
| O=S(=O)(c1cccc(F)c1)N1CCN(c2nc(-c3cccnc3)nc3ccccc23)CC1 | 26.5% | 46.2% |
